CCHF vOTU inh-1: CCHFV vOTU protease inhibitors, primary screen, biochemical, Pep-AMC substrate, fluorescence. inhibition, % at 11.5 µM. 370,000 compounds, 0.55% hits. AID 651958, 2012; also: 0% = vehicle wells with enzyme and 100% = no enzyme wells
PfHsp40 rescue: rescue of yeast from PfHsp40 toxicity, primary screen, S. cerevisiae, ATP luminescence | S. cerevisiae expressing PfHsp40, growth rescue | growth rescue, % at 12.5 µM | 340,000 compounds, 0.68% hits | AID 504582, 2011; in the data active = growth rescue above about 28%, passing the limit was not always enough; inconclusive = no clear call, values can overlap the other calls;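 also: yeast W303a lacking pdr1 and pdr3 grown in galactose medium; growth measured after three days at 30 °C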
ugtP null kill: growth inhibition of ugtP-null S. aureus, primary screen, RN4220 ugtP deletion, OD600; 330,000 compounds, 0.54% hits; AID 1259309, 2017; growth inhibition, % (no concentration beside the values); 16 h; in the data active = growth inhibition above about 68%;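 also: plate controls were untreated wells for no effect and antibiotic for full effect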
Vc quorum ag: inducers of Vibrio cholerae quorum light production without autoinducers, primary screen, BH1578 luxS cqsA deficient, single point | 350,000 compounds, 0.16% hits | V. cholerae BH1578 lux reporter, luminescence, 6 h | AID 588436, 2011 | activation, % at 18.7 µM; in the data active = activation mostly above about 9.7%, no sharp cut-off; inconclusive = no clear call, values can overlap the other calls; inactive = mostly below about 3.7%
RN4220 kill: growth inhibition of S. aureus RN4220, primary screen, OD600. 16 h. 330,000 compounds, 0.33% hits. inhibition, % (concentration not given with the values); in the data active = inhibition above about 85%;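 also: plate controls were untreated cells for no effect and reference antibiotic for full effect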
Mtb hypoxia inh: PubChem AID 1159583. M. tuberculosis hypoxia-regulated fluorescent reporter, fluorescence. fluorescence inhibition, % (no concentration beside the values). 300,000 compounds, 0.1% hits; in the data active = fluorescence inhibition mostly above about 23%, no sharp cut-off; inactive = mostly below about 17%
CCHF vOTU inh-2: CCHFV vOTU protease inhibitors, confirmation, biochemical, Pep-AMC substrate, fluorescence | inhibition, % at 11.5 µM | 1,900 compounds, 17% hits | Recombinant CCHFV vOTU | shares compounds with CCHF vOTU inh-1
Starred values were filed as active, the others as inactive; i = inactive; ? = inconclusive; . = no result given. This is a sample that favours compounds with a hit; in the whole collection about 1.7% have one here. Rule as the data show it, unless noted: active = inhibition above about 30%; inactive = the rest.

SMILES | CCHF vOTU inh-1 | PfHsp40 rescue | ugtP null kill | Vc quorum ag | RN4220 kill | Mtb hypoxia inh | CCHF vOTU inh-2
O=C(N/N=C(\c1ccccc1)c1cccnc1)c1ccc(O)cc1 | 24.9 | -0.7 | . | -0.2 | . | . | .
CSc1nc2ccc(NC(=O)c3ccco3)cc2s1 | 7.7 | 2.3 | 34.9 | -0.3 | 4.0 | 5.4 | .
CN1CCC/C1=C/C=C1\SC(=S)NC1=O | 40.2* | 2.9 | 10.3 | i | 1.7 | 41.2* | 33.3*
COC(=O)c1ccc(C23CC4(C2)C(CN(CC2CCCCC2)C4c2ccccc2)C3c2ccccc2)cc1 (stereo not given) | . | . | -1.9 | . | 1.4 | 7.3 | .
CC(C)CC1NC(=O)C(Cc2ccc(O)cc2)NC(=O)C(CCC(N)=O)NC(=O)c2cc([N+](=O)[O-])cc(I)c2NCCC(C(N)=O)NC1=O (stereo not given) | . | . | -0.2 | . | 5.6 | 1.0 | .
Cc1ccc([C@@H]2CC=C(C(=O)O)[C@H](c3ccc(C(C)(C)C)cc3)N2S(=O)(=O)c2ccc(C)cc2)cc1 | 41.5* | -0.5 | -1.0 | -0.6 | 45.2 | -1.1 | 19.4
Cc1cc(C(=O)O)ccc1-n1c(C)cc(/C=C(/C#N)C(=O)Nc2ccccc2)c1C | 33.4* | 7.0 | -4.2 | i | 7.1 | 9.5 | -6.8
COc1ccc(C(=O)Nc2cccc([N+](=O)[O-])c2)cc1Br | 16.4 | 0.4 | -20.5 | 1.3 | -1.2 | . | .
COc1ccc(CNC(=O)c2c(C)oc3c2C(=O)c2ccccc2C3=O)cc1 | 54.0* | -2.4 | 33.7 | 0.5 | 46.1 | 4.1 | 47.9*
CC(C)NC(=O)CSc1nc(-c2ccccc2)cs1 | 5.4 | -0.3 | 8.3 | -0.3 | 4.4 | 13.6 | .
CC(C)C[C@H](NC(=O)c1nc[nH]c1C(=O)NCC(=O)OC(C)(C)C)C(=O)OCc1ccccc1 | 30.5* | 0.5 | . | 1.5 | . | . | 18.6
O=C(CSc1nc(=O)n(CCCN2CCOCC2)c2c1CCC2)Nc1ccc(F)cc1F | 32.3* | 0.1 | 2.8 | -0.5 | 2.0 | 14.4 | -17.5
Oc1c(Cl)cc(Cl)cc1C=NNc1ncc(Br)cn1 | . | . | -17.9 | . | -3.9 | -2.4 | .
Cc1cccc(Cn2c(C(=O)OC(C)C)cc3c2ccn3C)c1 | 35.0* | 1.1 | 80.2 | 19.2 | -2.6 | 12.1 | 18.4
CC1(C)Cc2c(cnn2-c2ccccc2)C(=O)C1=NNC(=O)c1ccccc1O | . | . | 4.6 | . | 3.3 | -7.2 | .
O=C(NN=Cc1ccc(O)c([N+](=O)[O-])c1)C1COc2ccccc2O1 (stereo not given) | . | . | 12.7 | . | 4.8 | . | .
Cc1noc(NS(=O)(=O)c2ccc(NS(=O)(=O)c3ccc(C(C)(C)C)cc3)cc2)c1C | 30.2* | . | . | 0.9 | . | . | -15.0
Cc1cc(/C=C(\C#N)C(=O)O)c(C)n1CCC(C)C | 29.7* | 0.7 | 17.3 | -0.4 | 6.8 | -6.1 | 4.2
CC1=NN(c2ccc(C(=O)O)c(N)c2)C(=O)C1 | 82.8* | 1.8 | 2.3 | i | 3.3 | -1.9 | -13.5
COc1ccc2c(c1)Cc1sc(NC(=O)c3ccco3)nc1-2 | 104.6* | 3.7 | -20.9 | 0.0 | -0.5 | 8.5 | -6.1
COc1cccc(C(=O)Nc2nnc(-c3ccccc3)s2)c1OC | 2.4 | 1.5 | -20.1 | -0.4 | 3.9 | -0.6 | .
CC(=NNC(=O)CNC(=O)Cc1ccccc1)c1ccco1 | . | . | 2.8 | . | 3.0 | 8.6 | .
CC1(CC(=O)N/N=C/c2ccc(-c3cccc(C(F)(F)F)c3)o2)OCCO1 | 34.6* | -1.5 | . | -0.2 | . | . | -6.9
O=C(c1cccs1)N1C[C@H](O)[C@@H](n2cc(C3CC3)nn2)C[C@@H]1c1ccccc1 | 30.5* | . | . | -0.4 | . | . | -21.7
CCCCNC(=S)NNC(=O)c1cc(-c2cccnc2)nc2ccccc12 | 34.6* | -0.1 | -13.9 | i | -2.2 | -2.8 | -8.7
SMILES | CCHF vOTU inh-1 | PfHsp40 rescue | ugtP null kill | Vc quorum ag | RN4220 kill | Mtb hypoxia inh | CCHF vOTU inh-2
COC(=O)C(Cc1ccccc1)NC(=O)Cn1ccc(NC(=O)OCc2ccccc2)nc1=O (stereo not given) | . | . | 3.9 | . | 6.3 | 9.0 | .
O=C(NC1CCC(=O)N(CCC(Oc2ccccc2)c2ccccc2)CC1)OCc1ccccc1 (stereo not given) | . | . | 7.3 | . | -1.2 | -1.9 | .
COc1ccc(-c2csc(NC(=O)c3ccccc3NS(=O)(=O)c3ccc(F)c(F)c3)n2)cc1 | 37.3* | 9.0 | 85.3 | -5.6 | 89.3* | -5.0 | 9.4
O=C(c1ccc(C(F)(F)F)cc1)N1CCC(=O)N([C@H](COCc2ccc(Cl)cc2)Cc2ccccc2)CC1 | 32.0* | . | . | . | . | . | 6.8
CCc1nnc(NS(=O)(=O)c2ccc(NC(=O)c3ccc([N+](=O)[O-])s3)cc2)s1 | 34.6* | . | . | 0.1 | . | . | 11.7
CC(=NNS(=O)(=O)c1ccc(C)cc1C)c1ccc2c(c1)OCO2 | . | . | 8.7 | . | -2.2 | 9.9 | .
Cc1ccccc1-n1c(/C=C/c2ccccn2)nc2ccccc2c1=O | 31.6* | 0.9 | 3.6 | 0.7 | 3.8 | 10.6 | 0.3
O=C1NCC(Cc2cccc3ccccc23)N(CC2CCCCC2)C1=O (stereo not given) | . | . | 3.8 | . | 9.7 | 9.7 | .
CCOc1ccc(C(=O)C(C)OC(=O)C2CCN(c3ccc(C(F)(F)F)cn3)CC2)cc1 (stereo not given) | 35.1* | -0.5 | 11.5 | -1.2 | -2.0 | 3.9 | 9.9
Cn1cccc1C=NNC(=O)c1ccc(OC(F)(F)C(F)F)cc1 | . | . | -0.3 | . | -4.6 | -9.4 | .
COc1ccccc1CNC(=O)COC(=O)C1CCN(c2ccc(C(F)(F)F)cn2)CC1 | 43.5* | 0.5 | 8.1 | -1.4 | 2.7 | 7.1 | -10.3
CN(C)S(=O)(=O)c1cccc(-n2sc3ccccc3c2=O)c1 | -2.1 | 7.0 | 2.5 | i | -4.8 | -3.0 | .
Cc1cnc(C2OCCO2)c2cccc(N)c12 | 38.0* | . | . | i | . | . | 64.8*
COc1ccc(C)cc1-n1cnc2sc(C)c(C)c2c1=O | 30.1* | . | . | -0.3 | . | . | -22.2
O=C(Oc1ccc(N(C(=O)c2ccncc2)S(=O)(=O)c2ccc(F)cc2)cc1)c1ccncc1 | 4.2 | 4.5 | -2.5 | -0.4 | 2.8 | 5.1 | .
COc1ccc(C=Cc2c(-c3ccc(OC)cc3)sc3ccc(N4CCOCC4)cc23)cc1 | . | . | 8.3 | . | -0.6 | 0.4 | .
Cc1ccc(OCC(=O)NNC(=O)c2cc(S(=O)(=O)N(C)C)ccc2N2CCCC2)cc1 | 32.6* | . | . | i | . | . | -15.2
CCCCNc1ccc2nsnc2c1[N+](=O)[O-] | 56.9* | 1.0 | -0.9 | -0.4 | 5.2 | 2.9 | -6.1
CCOc1ccc(/C=C2\SC(=S)N(C)C2=O)cc1OC | 7.2 | . | -4.8 | -0.6 | 3.1 | 4.3 | .
CCOc1ccc(NC(=S)NC(=O)/C=C/c2ccco2)cc1 | -2.5 | 0.2 | 72.9 | -0.8 | -1.1 | . | .
CCOc1ccc(N2CC(C(=O)Nc3ccc(S(=O)(=O)Nc4ncccn4)cc3)CC2=O)cc1 (stereo not given) | 13.6 | 0.0 | 0.1 | 2.6 | 6.8 | . | .
CC(OC(=O)c1[nH]cnc1C(=O)NCc1ccc(CNC(=O)OC(C)(C)C)cc1)c1ccccc1 (stereo not given) | . | . | 7.7 | . | 6.2 | -10.0 | .

Compound activity: PubChem BioAssay, several laboratories
